# PLK1 PBD inh = PLK1 (human) polo-box domain binding inhibition; P53350; Plk1 PBD binding of FITC phosphopeptide, fluorescence polarization; Potency, µM, inactives show max response, negative = inhibition, actives largely listed as inhibitors; actives 2.8% (n = 360,000); AID 720504; note: series mostly up to about 57 µM; nearly all actives have a fitted effect of over 65% in size
# VDR inh = vitamin D3 receptor (human) inhibition. P11473. VDR-SRC2-3 peptide fluorescence polarization, 2 h. Potency, µM, inactives show max response, negative = inhibition, usual class: inhibitors. actives 0.93% (n = 400,000). AID 504847
#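 Inhibition of the VDR/SRC2-3 peptide interaction is quantified by fluorescence polarization. Compounds (23 nl, pintool) incubate with the reagents for 2 hours at ambient room temperature.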
# mIDH1 inhibitor = human IDH1 R132H inhibition. IDH1-R132H enzyme, NADPH consumption, diaphorase/resazurin fluorescence. Potency, µM (highest dose often 76.6 µM), without a hit: at the top dose activity change, negative = inhibition, actives largely listed as inhibitors. actives 0.093% (n = 390,000); note: nearly all actives have a fitted effect of over 65% in size
# Target sequence (O75874 whole entry R132H, stated change not applied): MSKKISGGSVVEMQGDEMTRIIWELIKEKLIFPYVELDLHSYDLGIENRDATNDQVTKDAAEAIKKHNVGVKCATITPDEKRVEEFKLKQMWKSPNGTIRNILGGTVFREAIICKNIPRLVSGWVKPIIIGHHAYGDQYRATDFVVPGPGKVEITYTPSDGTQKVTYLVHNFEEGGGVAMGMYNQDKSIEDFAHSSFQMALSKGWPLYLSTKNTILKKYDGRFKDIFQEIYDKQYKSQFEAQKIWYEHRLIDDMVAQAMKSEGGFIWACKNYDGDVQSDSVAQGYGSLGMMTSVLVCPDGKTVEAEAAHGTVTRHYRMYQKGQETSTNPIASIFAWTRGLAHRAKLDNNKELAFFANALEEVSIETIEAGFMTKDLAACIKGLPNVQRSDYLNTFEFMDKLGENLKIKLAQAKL
#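 IDH1-R132H (0.5 ug/mL dispensed) in pH 7.5 Tris buffer was preincubated 30 min with compound, then given a substrate mix of 0.016 mM NADPH and 2 mM alpha-KG for 80 min at room temperature; remaining NADPH was read by diaphorase/resazurin fluorescence.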
# Sfp inh = inhibitors of Bacillus subtilis Sfp phosphopantetheinyl transferase | Potency, µM, without a hit: largest response in the series, negative = inhibition, most hits filed as inhibitors | Biochemical Sfp PPTase activity, qHTS | actives 3.5% (n = 310,000) | AID 1490 | Q9F4F7;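 note: the enzyme is Sfp with the accession as filed and its product quenches rhodamine fluorescence; 0% = enzyme reaction without inhibitor and -100% = no enzyme wells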
#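 With Hepes-Na pH 7.6 buffer containing 10 mM MgCl2, Sfp (15 nM) modified BHQ-2-YbbR (12.5 uM) using rhodamine-CoA (5 uM). Two reads 30 minutes apart at 525/598 nm yielded each well's rate.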
# TrxR1 substrate = rat thioredoxin reductase 1 substrate activity; O89049; purified TrxR1 substrate turnover, NADPH consumption readout; Potency, µM (highest dose often 114 µM), without a hit: top-dose activity change, negative = substrate turnover; actives 0.01% (n = 390,000); note: nearly all actives have a fitted effect of over 50% in size
#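 Rat TrxR1, dispensed at 90 nM, was prereduced with 400 uM NADPH (final) for 5 min at ~22 deg C, then incubated with compound 15 min before 400 uM selenite. A first-read NADPH fluorescence drop versus no-compound background flagged substrates.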
# rTrxR1 inhibitor = blocks rat thioredoxin reductase 1. O89049. recombinant rTrxR1, NADPH fluorescence consumption, selenite substrate. Potency, µM (top dose mostly 114 µM), for the others: at the highest dose activity change, negative = inhibition, usual class: inhibitors. actives 1% (n = 390,000). AID 588453; note: nearly all actives have a fitted effect of over 65% in size
#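 Rat TrxR1 (90 nM in the dispensed reagent) was pre-reduced with 400 uM NADPH for 5 min at room temperature, then incubated with compound for 15 min. After 400 uM selenite was added, NADPH fluorescence (Ex 340/Em 450 nm) was followed for 8 min.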
# An asterisk follows results filed as active; ? = inconclusive; · = no result shown; [ ] = remark or other dose. Rows were chosen to be rich in hits. Some 5.2% of all compounds tested hit in one or more screens of this group. Calls come from the whole dose curve; as a rule, active = well fitted curve in the direction sought with a large enough effect; inconclusive = small, poorly fitted or top-dose-only effect, or another doubt; inactive = no such curve, though single readings can be large; an effect the other way counts as inactive or inconclusive. Unless noted, % is set by controls: 0 for no effect and ±100 for the full control effect; potency is the fitted concentration of half-maximal effect.
SMILES,PLK1 PBD inh,VDR inh,mIDH1 inhibitor,Sfp inh,TrxR1 substrate,rTrxR1 inhibitor
CNC(=O)c1nc(C)n(-c2ccc([N+](=O)[O-])cc2)n1,-11.6%,17.3%,-11.8%,19.0%,-3.0%[57.1 µM],-2.4%[57.1 µM]
Clc1ccccc1CN1CCN(CCCc2ccccc2)CC1,-10.1%,?,6.5%,79.4µM*,8.0%[57.1 µM],26.1%[57.1 µM]
O=c1cc(CSc2nnc3ccccn23)c2c(ccc3ccccc32)o1,42.3µM*,-10.7%,1.6%,?,17.0%,-21.7%
Cc1nc2ccc(NC(=O)c3ccccc3)cc2s1,21.2µM*,-4.7%,7.4%,2.7%,0.1%,11.2%
O=c1c(CCc2ccccc2)nc2cnc(Oc3ccccc3)nc2n1C1CC1,·,-1.6%,·,-12.3%,·,·
Oc1cc2ccccc2cc1-c1n[nH]c(=S)n1Cc1ccco1,-15.6%,-15.8%,6.2%,22.4µM*,1.3%,?
CCOc1cccc(NC(=O)C2CC(=O)N(C)C(=Nc3cccc(OC)c3)S2)c1 (configuration not stated),·,-3.0%,-12.5%,·,-13.1%,-14.6%
Cn1nnc(NC(=S)NC(=O)c2cccc3ccccc23)n1,-23.1%,-5.9%,7.9%,35.5µM*,-0.5%,?
CC(=O)c1ccc(NS(=O)(=O)c2cc3c(cc2C)N(C(C)=O)CCO3)cc1,-6.1%,-3.6%,-10.1%,8.1%,-15.6%,-21.5%
CCOc1cc(/C=N/Nc2nc(-c3cccs3)c(NC(C)=O)s2)ccc1O,26.7µM*,35.5µM*,-16.3%,-27.7%,-8.8%,-13.2%
Cc1cc(C)n(C(=O)Cc2cn3ccsc3n2)n1,-2.9%,5.0%,7.7%,89.1µM*,-4.0%,3.2%
O=C(O)Cn1nc(-c2ccc(F)cc2)oc1=O,23.8µM*,?,4.4%,31.5%,-1.5%,9.8%
COc1ccc(NC(=O)c2nc(-c3ccc(C)cc3)n3c2CCCCC3)c(OC)c1,·,-14.4%,-11.3%,·,1.2%,3.8%
CCc1ccc(OCc2nnc(-c3ccccc3Br)o2)cc1,29.9µM*,-6.9%,1.2%,·,-7.9%,-15.1%
Cc1onc(-c2ccccc2)c1C(=O)Nc1sc2c(c1C#N)CCC(C)C2 (configuration not stated),-5.5%,2.6%,0.6%,-2.0%,27.3%,37.0%
CCCC[C@H]1CCCO[C@@](C(=O)NCCN2CCOCC2)(C(F)(F)F)C1,·,-15.0%,·,-3.9%,5.8%[57.1 µM],21.2%[57.1 µM]
O=C(NCCSc1ccc(Br)cc1)c1ccccc1,26.7µM*,?,4.0%,8.8%,6.1%[57.1 µM],15.0%[57.1 µM]
CCOc1ccc(S(=O)(=O)N2CCCCC2)cc1NC(=O)C1CCCC1,9.0%,·,11.8%,·,·,·
Cc1onc(-c2ccccc2Cl)c1C(=O)NC(=S)Nc1ccccc1C(N)=O,-11.9%,3.8%,6.4%,50.1µM*,5.4%,-22.8%
COc1ccc(C(=S)N2CCOCC2)cc1OC(=O)c1ccc(C)cc1,-15.9%,7.2%,-4.5%,-1.4%,-1.2%,20.4%
COc1ccccc1N1C(=O)C2C(c3ccccc3F)NN(C(=O)c3ccc(C)cc3)C2C1=O (configuration not stated),-8.2%,-6.8%,-11.2%,?,-1.5%,50.1µM*
O=[N+]([O-])c1ccccc1-c1ccc(C(=S)N2CCN(c3ccccc3)CC2)o1,23.8µM*,79.4µM*,5.6%,17.8µM*,-4.1%,-10.2%
COC(=O)c1ccc2c(=O)n(CCCCCC(=O)N3CCN(c4ccccc4)CC3)c(=O)[nH]c2c1,29.9µM*,?,1.8%,-8.1%,12.5%[57.1 µM],6.1%[57.1 µM]
CCOc1ccc(NS(=O)(=O)c2ccc(NC(=S)NC(=O)C(C)C)cc2)cc1,26.7µM*,-14.8%,-3.3%,6.7%,-19.0%,-36.1%
Cc1cccc(OCc2nc3ccccc3c(=O)n2N)c1,23.8µM*,7.9%,5.7%,-6.2%,0.0%,11.0%[57.1 µM]
SMILES,PLK1 PBD inh,VDR inh,mIDH1 inhibitor,Sfp inh,TrxR1 substrate,rTrxR1 inhibitor
CNC(=O)CSc1nc2nc(C)cc(C)n2n1,-6.8%,2.8%,0.1%,-5.9%,-1.4%,1.6%
O=C(/C=C/C=C/c1ccccc1)c1ccco1,-14.8%,?,-4.6%,?,-11.3%,-3.7%[2.29 µM]
CCn1cc(C(=O)OCC(=O)Nc2cc(Cl)ccc2C)c(=O)c2ccc(C)nc21,·,-22.9%,-7.9%,·,-2.1%,13.3%
NC(CS(=O)O)C(=O)O (configuration not stated),2.8%,-25.1%,-2.4%,·,8.2%,-4.3%
O=C(c1ccc(F)cc1)[C@@H]1[C@@H](C(=O)c2ccccc2)[C@@]2(C(=O)Nc3ccccc32)[C@H]2c3ccccc3C=CN12,·,·,·,1.6%,·,·
O=C(CNC(=O)c1ccccc1)NCCCSc1ccccc1,1.5%,8.9%,3.7%,·,3.3%[57.1 µM],2.5%[57.1 µM]
CC(C)N(C(=O)CSc1nnc(-c2cc3ccccc3cc2O)n1Cc1ccco1)C(C)C,-7.1%,-14.3%,2.6%,-19.5%,3.2%[57.1 µM],?
CCOC(=O)c1cnc(SC2CC(=O)N(c3ccc(C)cc3)C2=O)nc1N (configuration not stated),-2.0%,-3.9%,2.4%,-1.4%,1.1%,-2.3%
O=C(OC(C(=O)Nc1ccc(Cl)cc1C(F)(F)F)c1ccccc1)c1c(Cl)cccc1Cl (configuration not stated),29.9µM*,?,-1.9%,11.3%,-3.3%,7.9%
NCc1nc2cccnc2n1Cc1ccccc1Cl,·,-16.8%,6.7%,·,-4.3%,-6.0%
Oc1ccc(N=Cc2ccc(O)c(O)c2)cc1,21.2µM*,?,13.1%,44.7µM*,-11.6%,-25.7%
COc1ccccc1-c1cc(Nc2ccc(F)cc2)ncn1,·,-3.3%,·,-3.2%,·,·
COc1ccc(CNC(=O)c2sc(=S)n(-c3ccccc3)c2N)cc1,13.4µM*,2.2%,5.6%,25.1µM*,2.4%,15.0%[11.4 µM]
